Laboratory results taken from PMC5540273 (PLoS ONE, 2017).

Experiments:
Settings in all cases: concentration: 1 μM, replicates: in singlicate; n = 1
MAP3K15 = system: MAP3K15
MAP3K1 = system: MAP3K1
MAP3K2 = system: MAP3K2
MAP3K3 = system: MAP3K3
MAP3K4 = system: MAP3K4
MAP4K2 = system: MAP4K2
MAP4K3 = system: MAP4K3
MAP4K4 = system: MAP4K4
MAP4K5 = system: MAP4K5
MAPKAPK2 = system: MAPKAPK2
MAPKAPK5 = system: MAPKAPK5
MARK1 = system: MARK1
MARK2 = system: MARK2
MARK3 = system: MARK3
MARK4 = system: MARK4
MAST1 = system: MAST1
MEK1 = system: T1, MEK1
T1 construct: gene MAP2K1

MEK2 = system: T2, MEK2
T2 construct: gene MAP2K2

MEK3 = system: T3, MEK3
T3 construct: gene MAP2K3

MEK4 = system: T4, MEK4
T4 construct: gene MAP2K4
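Note: KINOMEscan kinase panel screen.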

Compound | %Inh (MAP3K15) | %Inh (MAP3K1) | %Inh (MAP3K2) | %Inh (MAP3K3) | %Inh (MAP3K4) | %Inh (MAP4K2) | %Inh (MAP4K3) | %Inh (MAP4K4) | %Inh (MAP4K5) | %Inh (MAPKAPK2) | %Inh (MAPKAPK5) | %Inh (MARK1) | %Inh (MARK2) | %Inh (MARK3) | %Inh (MARK4) | %Inh (MAST1) | %Inh (MEK1) | %Inh (MEK2) | %Inh (MEK3) | %Inh (MEK4)
COc1cccc(-c2ccc3c(NC(=O)C4CC4)n[nH]c3n2)c1 [SB-710903] | 0% | 35% | 15% | 0% | 32% | 0% | 0% | 53% | 3% | 16% | 0% | 0% | 0% | 0% | 9% | 42% | 0% | 0% | 0% | 17%
Cc1ccc(S(=O)(=O)Nc2ccc(Nc3nccc(Nc4cccc5[nH]ncc45)n3)cc2)cc1 [GSK581271] | 0% | 5% | 3% | 0% | 7% | 0% | 34% | 0% | 0% | 0% | 0% | 0% | 0% | 0% | 7% | 7% | 0% | 0% | 0% | 10%
C[C@@H](Oc1cc(-n2cnc3cc(-c4ccnc(NCCS(C)(=O)=O)c4)ccc32)sc1C(N)=O)c1ccccc1Cl [GSK907232] | 6% | 92% | 10% | 0% | 35% | 20% | 85% | 21% | 96.3% | 0% | 0% | 11% | 34% | 43% | 20% | 6% | 0% | 0% | 0% | 26%
Cn1cc(-c2ccc3c(c2)CCN3C(=O)Cc2cccc(Cl)c2)c2c(N)ncnc21 [GSK2606590] | 17% | 11% | 84% | 56% | 52% | 8% | 71% | 0% | 79% | 19% | 0% | 2% | 2% | 3% | 11% | 0% | 19% | 0% | 0% | 33%
COc1cccc(NC(=O)NC2CCN(c3ccnc(Nc4cc(OC)c(OC)c(OC)c4)n3)C2)c1 (centres unmarked) [GSK1379763] | 0% | 80% | 3% | 0% | 39% | 0% | 12% | 56% | 81% | 0% | 0% | 0% | 0% | 0% | 0% | 0% | 0% | 9% | 8% | 12%
Cn1cc(-c2ccc3c(c2)CCN3C(=O)Cc2cccc(F)c2)c2c(N)ncnc21 [GSK2603358] | 0% | 15% | 84% | 50% | 66% | 18% | 64% | 0% | 57% | 31% | 0% | 69% | 0% | 0% | 34% | 5% | 15% | 0% | 0% | 26%
COc1ccc(Nc2nccc(NCCNC(=O)c3cc4ccccc4s3)n2)cc1 [GSK1379896] | 0% | 15% | 0% | 0% | 24% | 0% | 0% | 1% | 8% | 2% | 0% | 0% | 0% | 4% | 0% | 0% | 0% | 0% | 0% | 16%
Cc1ccc(F)c(C(=O)Nc2cccc(-c3nn4ccccc4c3-c3ccnc(Nc4cccc(F)c4)n3)c2)c1F [GSK361061] | 24% | 31% | 16% | 0% | 44% | 0% | 18% | 25% | 80% | 23% | 0% | 0% | 14% | 0% | 14% | 0% | 3% | 0% | 0% | 37%
Cc1occc1-c1ncc(OC[C@@H](N)Cc2c[nH]c3ccccc23)cc1-c1ccc2[nH]nc(C)c2c1.O=C(O)C(F)(F)F [GSK682037] | 10% | 11% | 96.9% | 98.6% | 22% | 99.3% | 99.4% | 99.2% | 99.6% | 0% | 0% | 44% | 62% | 68% | 33% | 35% | 7% | 0% | 90.7% | 43%
Cl.c1ccc(-c2ccc3c(Nc4ccc5[nH]ncc5c4)ccnc3c2)nc1 [GW440137] | 4% | 22% | 0% | 0% | 4% | 0% | 0% | 0% | 0% | 1% | 0% | 0% | 0% | 0% | 15% | 0% | 0% | 5% | 0% | 0%
